Assay outcomes (PubChem BioAssay)
HCMV inh: human cytomegalovirus inhibition | 410,000 tested, 4.5% active | AID 1259415 | activity change, negative = inhibition, % at 57.5 µM | HFF cells, HCMV-luciferase reporter, 72 h; active compounds read low; in the data active = activity change below about -60%; inconclusive = no clear call, values can overlap the other calls; inactive = above about -39%; also: % is scaled to controls: 0 for no effect and ±100 for the full control effect
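Cell-based, HFFs, 1000 cells/well, 16 h 37C; cpds in DMSO + HCMV-luc, MOI 1 PFU/cell; 72 h 37C; OneGlo luminescence after 5 min RT; norm. to buffer vs Salinomycin 10uM.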
Pf growth 96h: P. falciparum growth inhibition at 96 hours; P. falciparum luciferase reporter growth, 96 h; Potency, µM (titrated, usually from 28.7 µM), for the others: at the highest dose activity change, negative = inhibition, actives largely listed as inhibitors; 320,000 tested, 6.9% active; AID 504834; also: potency is read from the fitted curve at half-maximal effect; % is scaled to controls: 0 for no effect and ±100 for the full control effect
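Erythrocytes infected with luciferase-expressing P. falciparum were dispensed at 2% hematocrit and 0.05% parasitemia (final), then incubated with compounds 96 hours at 37 C in 5% CO2. Luminescence after detection reagent addition reported growth.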
SARS PLpro yeast: SARS-CoV PLP inhibition in yeast | S. cerevisiae expressing SARS-CoV PLpro, growth rescue | Potency, µM (series often up to 32.9 µM), for inactives: at the top dose activity, positive = growth rescue, usual class: activators | 330,000 tested, 0.19% active | AID 485353; calls by dose curve; also: potency is read from the fitted curve at half-maximal effect; 0% is about no effect; nearly all actives have a fitted effect of over 55% in size
Pf growth 48h: P. falciparum growth inhibition at 48 hours (one generation); P. falciparum luciferase growth in erythrocytes, 48 h; Potency, µM (top dose mostly 28.7 µM), without a hit: at the highest dose activity change, negative = inhibition, hits mostly inhibitors; 310,000 tested, 5.9% active; AID 504832; also: potency is read from the fitted curve at half-maximal effect; % is scaled to controls: 0 for no effect and ±100 for the full control effect
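Erythrocytes infected with P. falciparum carrying an integrated firefly luciferase reporter (2% hematocrit, 0.1% parasitemia final) were exposed to compounds in RPMI 1640 with 0.5% Albumax at 37 C, 5% CO2. Growth inhibition was scored as reduced luminescence.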
Sm TGR inh: inhibitors of Schistosoma mansoni thioredoxin glutathione reductase; Q962Y6; purified TGR, DTNB reduction, TNB absorbance 405 nm; Potency, µM (series often up to 114 µM), for the others: top-dose activity change, negative = inhibition, most hits filed as inhibitors; 360,000 tested, 3% active; AID 485364; also: potency is read from the fitted curve at half-maximal effect; % is scaled to controls: 0 for no effect and ±100 for the full control effect; nearly all actives have a fitted effect of over 60% in size
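TGR 20 nM + NADPH 100 uM (dispensed conc.), cpd preinc 15 min RT; start with NADPH (500 uM addition) then DTNB (15 mM addition). Kinetic TNB absorbance, 405 nm filter. Four-parameter Hill fit across titration.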
HCV inhibitor: inhibitors of hepatitis C virus infection | Potency, µM (highest dose often 41.8 µM), inactives show top-dose activity change, negative = inhibition, usual class: inhibitors | Huh7.5.1 HCVcc-Cre infection, luciferase reporter, 44 h | AID 651820 | 340,000 tested, 3.4% active; also: potency is read from the fitted curve at half-maximal effect; % is scaled to controls: 0 for no effect and ±100 for the full control effect
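Compounds are dispensed onto cells plated 4 h earlier at 1,000 per well, with HCVcc-Cre virus (about 0.5 moi) added next. Following 44 h of culture, luminescent signal is measured for 15 sec after 15 min with substrate at room temperature.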
* marks the source's active call; other numbers are inactive results; ? = inconclusive; / = no result shown; + = active, no number; [ ] = another dose, or the depositor's remark. Sampled rows, rich in hits. Any-hit rate of the full collection: about 15%. Unless noted, calls follow the shape of the dose curve; as a rule, active = well fitted curve in the direction sought with a large enough effect; inconclusive = small, poorly fitted or top-dose-only effect, or another doubt; inactive = no such curve, though single readings can be large; an effect the other way counts as inactive or inconclusive.

SMILES	HCMV inh	Pf growth 96h	SARS PLpro yeast	Pf growth 48h	Sm TGR inh	HCV inhibitor
CCOc1ccccc1CNC(=O)c1cc(-c2ccc(OC)cc2)nc2ccc(C(C)C)cc12	3	/	/	/	2%	/
COc1ccc(/C=C/c2nc3ccccc3n2C)cc1	-85*	20%	-22%	86%	?	?
Cc1sc2nc(SCC(=O)NCc3ccco3)n(CCc3ccccc3)c(=O)c2c1C	-68*	-1%	?	12µM*	-5%	12%
Cc1oc(-c2ccc(Cl)cc2)nc1CN1CCCC(C(=O)NC2CC2)C1 (configuration not stated)	18	?	-2%	0%	-28%	?
CCOc1ccccc1Oc1ncnc2c1oc1ccccc12	-11	/	/	/	2%	/
CC(Oc1cc2oc(=O)c3c(c2cc1Cl)CCC3)C(=O)NCCCn1ccnc1 (configuration not stated)	-38	?	-1%	7%	0%	-5%
Cc1cccc(Nc2c3c(nc4nncn24)CCC3)c1C	?	/	/	/	40µM*	/
CN(C)CC1CCCCC1OC(=O)c1ccc(Br)cc1 (configuration not stated)	47	13%	-4%	-16%	1%	?
Cc1cc(-c2ccc(C)c(S(=O)(=O)NCC3CCN(Cc4cccc(F)c4)CC3)c2)on1	0	?	3%	9.3µM*	-1%	?
CCCCN1CC(COCc2ccccc2)Oc2ccccc2S1(=O)=O (configuration not stated)	-18	/	-6%	/	/	-24%
CCN(CC)S(=O)(=O)c1ccc(N2CCCC2)c(NC(=O)C2=COCCO2)c1	-12	-20%	-1%	15%	1%	18%
CC(CCc1ccccc1)NC(=O)C(=O)c1c[nH]c2ccccc12 (configuration not stated)	-36	?	6%	2%	12%	-27%
COc1ccc(-c2nnc(SCC(=O)O)n2Cc2ccccc2)cc1	92	7.4µM*	9%	6%	?	11%
CCN(CCCNC(=O)CN1N=C(c2ccc(OC)cc2)CCC1=O)c1cccc(C)c1	-6	/	/	/	-4%	/
O=C(CSc1nnc(-c2ccncc2)n1Cc1ccco1)Nc1ccccc1F	?	4%	-1%	2%	50µM*	4%
Cn1nc(C(=O)OCC(=O)Nc2ccccc2[N+](=O)[O-])c2ccccc2c1=O	-6	?	0%	-8%	-12%	-1%
COC(=O)[C@]1(C)N[C@H](CN(C)S(=O)(=O)c2ccccc2)[C@@H]2C(=O)N(Cc3ccccc3)C(=O)[C@@H]21	-4	/	0%	/	/	?
COc1ccc(-n2c(C)cc(C(=O)COC(=O)c3ccc(O)cc3O)c2C)cc1	-81*	12µM*	-12%	7.4µM*	-14%	10µM*
CC(=O)c1cccc(-c2cnc3ccc(-c4cccc(Oc5ccccc5)c4)nn23)c1	-8	/	/	/	/	/
COc1ccc(/C=C/c2ccccc2)cc1[C@H]1[C@@H]2C=CCC[C@@]2(C)C(=O)N1Cc1ccccc1	22	?	-2%	10µM*	28µM*	-15%
Cc1onc(-c2ccccc2)c1-c1nnc(COC(=O)c2ccc(F)cc2)o1	-3	/	/	/	/	/
Cc1cc2nc(-c3cccc(Cl)c3)c(Cc3ccsc3)n2c(C)c1Br	16	/	/	/	/	/
COc1ccc2[nH]cc(CCNC(=O)COc3cc(C)cc4oc(=O)cc(C)c34)c2c1	-2	?	0%	?	-13%	-57%
Cc1ccc2oc(C(=O)N3CCCCCC3)c(C)c2c1	195	13µM*	-1%	-20%	5%	-14%
Cc1ccc(S(=O)(=O)C(CNC(=O)Cc2ccc(Cl)cc2)c2cccs2)cc1 (configuration not stated)	-4	/	/	/	-29%	/
